MEKK2 mut-MEK5 = MEK5 binding signal on mutant MEKK2 PB1, primary screen, biochemical, multiplex bead flow cytometry, Alexa488-MEK5 | percent response, % at 10 µM | 0.35% of 290,000 active | Alexa488-MEK5 binding to MEKK2 mutant; in the data active = percent response above about 24%, passing the limit was not always enough
MEKK2wt PB1 HTS = modulators of MEK5 binding to wildtype MEKK2, primary screen, biochemical, multiplex bead flow cytometry, Alexa488-MEK5. Alexa488-MEK5 binding to MEKK2 WT; actives lie on both sides. binding response (% of control), % at 10 µM. 1.1% of 290,000 active. AID 1531, 2009; in the data active = binding response below about 67% or above about 130%
ATG4B inh = ATG4B protease inhibitors, primary screen, biochemical, fluorescence, uHTS | 0.51% of 340,000 active | inhibition, % at 8.33 µM | ATG4B cleavage of LC3-PLA2, NBD-HPC fluorescence, 1 h; in the data active = inhibition above about 40%
Target sequence (Q9Y4P1 whole entry, looked up): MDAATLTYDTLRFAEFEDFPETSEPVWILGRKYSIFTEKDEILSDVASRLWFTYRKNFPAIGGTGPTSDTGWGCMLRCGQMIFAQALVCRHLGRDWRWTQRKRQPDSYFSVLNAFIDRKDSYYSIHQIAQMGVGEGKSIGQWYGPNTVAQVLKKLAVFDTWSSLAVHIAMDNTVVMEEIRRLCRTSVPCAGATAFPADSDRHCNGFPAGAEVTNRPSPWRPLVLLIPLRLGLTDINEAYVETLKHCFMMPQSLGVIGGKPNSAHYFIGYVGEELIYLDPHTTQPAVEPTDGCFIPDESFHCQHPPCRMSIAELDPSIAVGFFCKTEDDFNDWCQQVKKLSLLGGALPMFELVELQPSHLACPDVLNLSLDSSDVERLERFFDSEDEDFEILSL
UBC13 polyUb = UBC13 polyubiquitin chain formation inhibitors, primary screen, biochemical, TR-FRET, uHTS; inhibition, % at 20 µM; 0.47% of 330,000 active; Ubiquitin-conjugating enzyme E2 N (Homo sapiens), P61088; in the data active = inhibition above about 45%, passing the limit was not always enough
Target sequence (P61088 whole entry, looked up): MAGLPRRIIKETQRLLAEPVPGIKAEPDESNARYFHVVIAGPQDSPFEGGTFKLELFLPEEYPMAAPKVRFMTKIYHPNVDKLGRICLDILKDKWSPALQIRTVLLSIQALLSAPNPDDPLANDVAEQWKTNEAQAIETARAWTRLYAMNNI
MEKK3 PB1 HTS = modulators of MEKK3-MEK5 PB1 binding, primary screen, biochemical, wildtype MEKK3, multiplex bead flow cytometry, Alexa488-MEK5 | Mitogen-activated protein kinase kinase kinase 3 (Homo sapiens), Q99759 | bead-based flow cytometry, Alexa488-MEK5 binding to MEKK3; actives lie on both sides; 0 = blocked by unlabeled MEK5, 100 = vehicle | binding response (% of control), % at 10 µM | 1.4% of 290,000 active | AID 1529, 2009;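 active = binding response more than 3 SD above or below the average of its plate-row segment, actives on both sides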;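 note: Alexa488 bead fluorescence after subtracting the streptavidin-only scavenger bead signal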
PREPL inh = PREPL enzyme inhibitors, primary screen, biochemical, fluorescence polarization. Prolyl endopeptidase-like (Homo sapiens), Q4J6C6. recombinant PREPL, fluorescence polarization activity-based probe. inhibition, % at 5.96 µM. 0.68% of 320,000 active. AID 2751, 2010; in the data active = inhibition above about 43%;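 note: 0% = enzyme with DMSO and 100% = wells lacking enzyme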
MEKK2wt confirm = modulators of MEK5 binding to wildtype MEKK2, confirmation, biochemical, single concentration, multiplex bead flow cytometry | Alexa488-MEK5 binding to MEKK2 WT; actives lie on both sides | binding response (% of control), % at 10 µM | AID 1892, 2009 | 2.4% of 5,900 active | shares compounds with MEKK3 PB1 HTS; in the data active = binding response below about 16% or above about 210%; inactive = in between
MEKK2mut-MEK5 = mutant MEKK2 PB1-MEK5 binding signal retest – biochemical, single concentration, multiplex bead flow cytometry, confirmation; shares compounds with MEKK3 PB1 HTS; Alexa488-MEK5 binding to MEKK2 mutant; percent response, % at 10 µM; 2% of 5,900 active; AID 1893, 2009; in the data active = percent response mostly above about 71%, no sharp cut-off; inactive = mostly below about 38%;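 note: higher means compound restores mutant binding toward wildtype level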
MEKK3-MEK5 inh = MEKK3 wild-type PB1 binding to MEK5, inhibitors, confirmation, biochemical, bead multiplex flow cytometry, single concentration, wildtype | shares compounds with MEKK3 PB1 HTS | Alexa488-MEK5 binding to MEKK3; stronger effect = lower value | binding response (% of control), % at 10 µM | 1.8% of 5,900 active;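 active = binding response below 72% of control, or above a set upper limit, though filed actives all read lower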;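 note: 100% = DMSO only wells and 0% = binding blocked by excess unlabeled MEK5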
Active calls of the source: *; · = no result given; [ ] = remark or other dose. Sampled rows, rich in hits. Any-hit rate of the full collection: about 3.1%.

SMILES	MEKK2 mut-MEK5	MEKK2wt PB1 HTS	ATG4B inh	UBC13 polyUb	MEKK3 PB1 HTS	PREPL inh	MEKK2wt confirm	MEKK2mut-MEK5	MEKK3-MEK5 inh
COc1cc(OC)cc(C(=O)NNC(=O)CCC2CCCC2)c1	·	·	-4	8	·	19	·	·	·
c1csc(-c2cn3ccc4ccccc4c3n2)c1	-18	7.0*[inhibitor]	5	7	6.0*[inhibitor]	13	105	7	108
O=C(c1ccco1)N1CCN(S(=O)(=O)c2cccc([N+](=O)[O-])c2)CC1	-3	99	0	-4	96	2	·	·	·
CCOc1cc2c(C#N)c(N3CCCCC3)nc(N)c2c(N)n1	8	99	7	-33	101	27	·	·	·
COc1ccc(NC(=O)c2c3c(nc4ccccc24)CCN(Cc2ccccc2)C3)c(OC)c1	-1	88	-1	-17	75*[inhibitor]	8	113	15	106
O=C(Nc1ccc(F)cc1)C1CCN(S(=O)(=O)c2cccc3nonc23)CC1	0	99	-1	5	98	2	·	·	·
CCNC(=S)N1CCC(NC(=O)C2CCCCC2)CC1	0	100	-8	-8	97	15	·	·	·
CCCCCCCCCn1ccc(=N)cc1	31	140*	-8	5	131*	-2	112	6	104
CC(C)CCn1c(Br)nc2c1c(=O)n(CC(N)=O)c(=O)n2C	-15	2.0*[inhibitor]	2	-3	2.0*[inhibitor]	11	99	-3	99
CCc1nc(SCC(=O)Nc2nnc(CC)s2)c2c(C)c(C)sc2n1	1	104	-4	-6	102	13	·	·	·
COc1ccccc1C1C(C(C)=O)=C(O)C(=O)N1CCc1ccccc1 (stereo not given)	-17	10*[inhibitor]	-4	-14	42*[inhibitor]	-3	110	5	106
CC(=O)c1cccc(N=c2scc(-c3ccc(S(=O)(=O)N4CCOCC4)cc3)n2CCO)c1	-2	100	-19	-15	101	15	·	·	·
COC(=O)C1=C(C)N(CCCC(=O)O)C(=O)NC1c1ccccc1Cl (stereo not given)	7	106	-1	0	100	0	·	·	·
CCCOc1ccc(NC(=O)CC2C(=O)N(CC)C(=S)N2CCCN2CCN(Cc3ccccc3)CC2)cc1 (stereo not given)	22	155*	-10	29	103	-1	150	29	109
CCOC(=O)C1(CCOc2ccccc2)CCN(Cc2cc(OC)c3c(c2)OCO3)CC1	41	145*	0	19	104	-35	126	17	108
CCOC(=O)CSc1ncc(-c2ccc([N+](=O)[O-])cc2)[nH]1	1	105	-12	-13	134*	8	98	2	103
COc1ccc(CCC(=O)Nc2cccc(Cl)c2)cc1	0	107	-13	20	130*	-7	122	10	105
CCS(=O)(=O)c1ccc2oc(SCC(=O)N3CCCCC3)nc2c1	-14	67	-3	-9	48*[inhibitor]	10	107	3	106
COc1ccc(-c2csc(N(CCCN(C)C)C(=O)c3ccc(C(C)(C)C)cc3)n2)cc1	26*	162*	-1	39	110	-59	172	38	108
COCC(=O)N(C)c1nnc(-c2cnccn2)s1	-27	-1.0*[inhibitor]	-13	5	0.0*[inhibitor]	0	103	1	101
CCCn1c(CNC(=O)Cc2ccccc2)nc2ccccc21	-10	38*[inhibitor]	-2	-5	32*[inhibitor]	4	102	2	101
CC1CCN(C(=O)C2CCC(C)(C(=O)O)C2(C)C)CC1 (stereo not given)	1	109	4	1	135*	6	105	-6	104
O=C(CSc1nc2ccccc2[nH]1)Nc1nc(-c2ccc(Br)cc2)cs1	1	116	30	-4	173*	-73	99	-8	103
COc1cc(/C=C2/C(=N)N3C=CSC3=NC2=O)ccc1OCCCOc1ccccc1C	4	105	-1	-14	104	11	·	·	·
Cc1ccc(-n2cc(CNCCc3cscn3)c(-c3ccc(F)cc3)n2)cc1	-8	89	28	13	76	-29	·	·	·
SMILES	MEKK2 mut-MEK5	MEKK2wt PB1 HTS	ATG4B inh	UBC13 polyUb	MEKK3 PB1 HTS	PREPL inh	MEKK2wt confirm	MEKK2mut-MEK5	MEKK3-MEK5 inh
O=[N+]([O-])c1sccc1CS(=O)(=O)c1ccccc1	-4	97	0	-5	98	-7	·	·	·
O=S(=O)(c1cccc2nsnc12)N1CCN(c2ccccc2F)CC1	-6	87	13	4	82	-10	·	·	·
CC(C)=C(NC(=O)c1ccccc1)C(=O)Nc1ccc(C(=O)O)cc1	11	104	3	-8	106	-7	·	·	·
COc1ccc(CNC(=O)CCC(=O)N2CCN(S(=O)(=O)c3cc([N+](=O)[O-])ccc3C)CC2)cc1	·	·	-7	1	·	·	·	·	·
O=C(CSc1cccc[n+]1[O-])Nc1ccc2c(c1)OCO2	-12	71	-5	-8	71*[inhibitor]	-1	102	-1	101
COC(=O)CCC(=O)OC1(C)C(=O)C=C2C=C(C3CC3)N(CCN3CCOCC3)C=C2C1=O (stereo not given)	4	143*	-6	-75	119	9	108	6	104
CC(C)(C)c1ccc(N2C(=O)Cc3c2nc(N)c(C#N)c3N)cc1	2	97	-12	4	100	8	·	·	·
CCC(=C(c1ccc(OC)cc1)c1ccc(OC)cc1)c1cn(CC(O)CN(CCO)CCO)c2ccccc12 (stereo not given)	9	149*	-14	20	106	17	158	36	108
COc1ccc(OCCn2cnc3ccccc32)cc1	5	107	-3	6	101	·	·	·	·
CC1S/C(=C(\C#N)C(=O)NCc2ccco2)N(Cc2ccco2)C1=O (stereo not given)	-34	38*[inhibitor]	2	2	49*[inhibitor]	8	100	1	101
